SKN-1 block = blocks SKN-1 activity in C. elegans | C. elegans VP596 Pgst-4::GFP/RFP ratio, acrylamide-induced, 24 h | inhibition, % at 21.8 µM | 360,000 tested, 0.49% active;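 active means interference check ratio from 0.5 to 1.5 plus GFP to RFP signal ratio inhibition reaching or exceeding a fixed threshold, cut at about 30% in these data, passing the limit was not always enough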
MEKK2wt PB1 HTS = raises or lowers MEK5 binding to wildtype human MEKK2 PB1 domain; Q9Y2U5; 290,000 tested, 1.1% active; bead flow cytometry, Alexa488-MEK5 binding to MEKK2 WT; actives lie on both sides; AID 1531; binding response (% of control), % at 10 µM; in the data active means binding response below about 67% or above about 130%
MEKK2mut PB1 HTS = signal of MEK5 binding to mutant human MEKK2 PB1 domain | 290,000 tested, 0.35% active | AID 1530 | percent response, % at 10 µM | bead flow cytometry, Alexa488-MEK5 binding to MEKK2 mutant; in the data active means percent response above about 24%, passing the limit was not always enough
MEKK3 PB1 HTS = raises or lowers MEK5 binding to the human MEKK3 PB1 domain | 290,000 tested, 1.4% active | binding response (% of control), % at 10 µM | bead-based flow cytometry, Alexa488-MEK5 binding to MEKK3; actives lie on both sides; 0 = blocked by unlabeled MEK5, 100 = vehicle | AID 1529 | Q99759;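 active means binding response more than 3 SD above or below the average of its plate-row segment, actives on both sides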;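 further: Alexa488 bead fluorescence after subtracting the streptavidin-only scavenger bead signal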
CendR NRP1 mod = NRP-1/CendR interaction modulation | 360,000 tested, 0.85% active | inhibition, % at 25 µM | FAM-RPARPAR peptide binding to NRP-1, fluorescence polarization | O14786;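 active means inhibition or corrected inhibition above about 18%, plus a signal ratio from 0.5 to 1.5, limit read from the data, passing the limit was not always enough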
Target sequence (O14786 whole entry, looked up): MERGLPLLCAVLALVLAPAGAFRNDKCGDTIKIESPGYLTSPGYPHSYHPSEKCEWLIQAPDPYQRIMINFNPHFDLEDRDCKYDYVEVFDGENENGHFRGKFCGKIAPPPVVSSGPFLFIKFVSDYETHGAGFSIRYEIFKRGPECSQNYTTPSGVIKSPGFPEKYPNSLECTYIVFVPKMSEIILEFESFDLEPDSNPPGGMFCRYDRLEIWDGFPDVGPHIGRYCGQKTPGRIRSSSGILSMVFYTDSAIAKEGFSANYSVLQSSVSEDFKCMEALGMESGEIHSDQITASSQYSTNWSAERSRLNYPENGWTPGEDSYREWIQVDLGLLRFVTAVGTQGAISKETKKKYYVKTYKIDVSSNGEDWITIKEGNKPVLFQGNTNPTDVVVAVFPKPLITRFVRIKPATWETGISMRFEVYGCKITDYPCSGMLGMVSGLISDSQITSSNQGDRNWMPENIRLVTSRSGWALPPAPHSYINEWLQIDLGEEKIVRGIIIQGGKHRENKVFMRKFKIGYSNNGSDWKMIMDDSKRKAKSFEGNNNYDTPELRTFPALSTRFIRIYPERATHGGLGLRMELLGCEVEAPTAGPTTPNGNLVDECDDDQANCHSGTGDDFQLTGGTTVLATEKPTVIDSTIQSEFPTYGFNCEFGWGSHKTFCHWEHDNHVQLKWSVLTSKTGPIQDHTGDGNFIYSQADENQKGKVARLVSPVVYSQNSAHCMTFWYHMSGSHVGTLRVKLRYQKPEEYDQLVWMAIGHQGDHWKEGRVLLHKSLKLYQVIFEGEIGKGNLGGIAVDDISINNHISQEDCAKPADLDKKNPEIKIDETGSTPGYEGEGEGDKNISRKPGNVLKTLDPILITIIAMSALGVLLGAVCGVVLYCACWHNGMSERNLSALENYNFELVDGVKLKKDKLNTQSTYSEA
The depositor's hits bear a star; . = no result shown; [ ] = another dose, or the depositor's remark. Most compounds without a hit are left out; they make up all but 3.2% or so of the library.

SMILES | SKN-1 block | MEKK2wt PB1 HTS | MEKK2mut PB1 HTS | MEKK3 PB1 HTS | CendR NRP1 mod
COc1ccc(CN2C[C@]3(CO)O[C@@H](CO)C[C@@H]3S2(=O)=O)cc1 | 4 | . | . | . | 4
CC(C)Cc1ccccc1O | . | 101 | -3 | 104 | .
Clc1ccc(-c2nnsc2SCc2ccccc2)cc1 | 36* | 110 | 6 | 109 | -5
Cn1c(-c2sc3cc(C(F)(F)F)cnc3c2-c2cccnc2)n[nH]c1=S | 18 | 102 | -2 | 101 | 2
Cc1ccc(C(=O)N/C(=C\c2ccccc2)C(=O)NCCCn2ccnc2)cc1 | 1 | 94 | -7 | 105 | 23*
Cc1cc(NS(=O)(=O)c2ccc(NC(=O)CSc3nc4ncc(Br)cc4[nH]3)cc2)nc(C)n1 | -7 | 119 | 18 | 123 | 4
Fc1ccccc1N1CCN(c2cnc3ccccc3n2)CC1 | 12 | 103 | 2 | 107 | 24*
Cc1cc(NC(=O)CSc2nnc(-c3ccncc3)n2-c2ccc(F)cc2)no1 | 42* | 86 | -13 | 90 | -14
FC(F)(F)c1cc(-c2ccccc2)nc(NC2CCCC2)n1 | 37* | 102 | 6 | 110 | 2
CCOc1ccc2[nH]cc(C(=O)NCc3ccc(F)cc3)c(=O)c2c1 | 13 | 103 | 6 | 102 | 39*
Fc1ccccc1C(c1nnnn1C1CCCC1)N1CCN(Cc2ccccc2)CC1 (stereo not drawn) | -20 | 101 | -3 | 104 | 22*
CCc1ccc2c(c1)NC(=O)C2(C)Cc1ccc(C(F)(F)F)nc1 (stereo not drawn) | 13 | . | . | . | 17
OCCN1CCN(CC/C=C2/c3ccccc3Sc3ccc(Cl)cc32)CC1 | 9 | . | . | . | -5
CCCCOc1ccc(-c2nc(-c3cccnc3)no2)cc1 | -2 | 109 | 17 | 107 | 6
C#CCNC(=O)C[C@@H]1C[C@@]2(C(=O)OC)CC(C)(C)CC=C2N(Cc2ccccc2)C1=O | 1 | . | . | . | -3
CCC(=O)/C=C1/Sc2ccc(OC)cc2N1CCO | 2 | 106 | -10 | 107 | 1
Cc1cc(-c2nn(-c3ccccc3F)cc2CN2CCC(C(N)=O)CC2)c(C)s1 | 0 | 114 | 7 | 99 | 0
Cc1c(C(=O)N(Cc2ccccc2)C(C)C)cnn1-c1ccccc1 | -2 | 99 | 4 | 100 | 4
C/C(=N/NC(=O)c1cccs1)c1c(C)[nH]n(-c2nc3ccccc3s2)c1=O | 1 | 100 | -1 | 139* | -2
Cc1ccc(NC(=O)C(=O)c2ccc(C)cc2)cc1 | 37* | 102 | 11 | 105 | 9
O=C(NN=Cc1cc(Cl)ccc1[N+](=O)[O-])c1ccco1 | 12 | . | . | . | 8
CN1C=CC2=C(C#N)C(N)C(C#N)(C#N)[C@H](c3ccccc3)[C@H]2C1 (stereo partly drawn) | -5 | 103 | 5 | 110 | 23*
CCNCc1nc2cc(OC)c(OC)cc2c(=O)[nH]1 | 2 | 98 | -2 | 100 | 28*
Cc1ccc(-n2c(-c3cccs3)nc3nc4ccccc4nc32)cc1 | . | 91 | -1 | 122 | .
COc1ccc(OC)c(NC(=O)Nc2nnc([C@@H]3O[C@H](CO)[C@@H](O)[C@H]3O)s2)c1 | 2 | . | . | . | 8
SMILES | SKN-1 block | MEKK2wt PB1 HTS | MEKK2mut PB1 HTS | MEKK3 PB1 HTS | CendR NRP1 mod
Cc1ccc(C(C)C)cc1NC(=O)Nc1ccc([N+](=O)[O-])cc1 | 20 | 157* | 25* | 112 | 1
c1ccc(CSc2ccc(-c3ccco3)nn2)cc1 | 36* | 101 | 0 | 117 | -11
Nc1ccc(O)c2c1C(=O)c1ccccc1C2=O | 63 | 88 | 4 | 93 | 34*
O=C(NCc1ccc2c(c1)OCO2)c1cccc(N2CCCC2=O)c1 | 43* | 106 | 2 | 104 | -5
CCn1c(SCC(=O)Nc2oc(C)c3c(C)n[nH]c(=O)c23)nnc1-c1ccco1 | 9 | . | . | . | 5
COc1cc(/C=C2\SC(=S)N(NC(=O)c3ccncc3)C2=O)ccc1O | 21 | -3.0* | 16 | 93 | -167
CC(C)CC(=O)NCC(C)NC(=O)CC(C)C (stereo not drawn) | -14 | 97 | -1 | 98 | 0
Cc1ccc(NC(=O)COc2ncnc3c(Cl)cc(Cl)cc23)cc1[N+](=O)[O-] | -2 | 94 | -2 | 93 | 25*
O=C(c1cccnc1)C1Cc2ccccc2C1=O (stereo not drawn) | 36* | 96 | -11 | 99 | 15
CN(C)c1ccc(C=C2SC(=S)NC2=O)cc1 | 40* | . | . | . | 70
CC[C@@]12C(=O)N(c3ccc(OC)cc3)C(=O)N1[C@H](c1cccc(C)c1)[C@@H]1C(=O)N(Cc3ccccc3)C(=O)[C@@H]12 | 7 | 93 | -1 | 99 | 35*
CCCCN(C)c1c(C)nc2ccc(C(=O)Nc3ccc(OC)c(OC)c3)cn12 | 8 | . | . | . | 4
CCCn1c(O)c(/C=C2\C=NN=C2c2ccccc2)sc1=S | -10 | 88 | -2 | 99 | -7
C=C1CCN([C@@H](CC(C)C)C(=O)NCCCc2ccccc2)S(=O)(=O)c2ccccc21 | 0 | 101 | 2 | 104 | 30*
COC(=O)c1sccc1NC(=O)c1ccnn1C | 5 | 105 | 6 | 105 | 25*
Cc1ccc(CNC(=O)Cn2c(=O)n(CC(=O)N3CCCCC3)c(=O)c3sccc32)cc1 | 9 | 103 | -1 | 101 | 8
O[C@@H]1CN(Cc2cccs2)[C@@H](c2ccc(Cl)cc2)C[C@H]1n1cc(C2CC2)nn1 | 3 | . | . | . | 3
O=C(Cn1ccc(NC(=O)OCc2ccccc2)nc1=O)NCCCc1ccccc1 | -7 | . | . | . | -10
C/C(=N/NC(=O)c1nnn(-c2nonc2N)c1CSc1ccc(C)cc1)c1ccncc1 | 10 | . | . | . | 2
CCCCCSc1nc(C)c(CC(=O)O)c(=O)[nH]1 | 6 | 106 | 3 | 101 | 20*
O=C(O)c1ccc(-c2nc(-c3ccc(Cl)cc3Cl)cs2)cc1 | 10 | 100 | -2 | 100 | 3
CCN(CC)CCN(C(=O)/C=C/c1cccs1)c1nc2ccc(Cl)cc2s1 | 8 | 156* | 13 | 103 | 4

Screening data (PubChem BioAssay)
